# PubChem BioAssay (EPA / NIEHS)
# Calls of active or inactive are those of the source. How the source made its calls: active means hit-call score of the fitted dose curve at least 0.9, where 1 is the maximum; inactive means score below 0.9.
# Assay: APR_HepG2_p53Act_1hr: Apredica 1-hour HepG2 Assay for p53 Activation (AID 2282671)
# Settings: high-content imaging, actives raise or lower the signal
# Description: APR_HepG2_1hr is a cell-based, multiplexed-readout assay that uses HepG2, a human liver cell line, with measurements taken at 1 hour after chemical dosing in a 384-well plate.APR_HepG2_p53Act_1hr is one of 10 assay component(s) measured or calculated from the APR_HepG2_1hr assay. It is designed to make measurements of dna content, a form of viability reporter, as detected with fluorescence intensity signals by HCS Fluorescent Imaging technology.Data from the assay component APR_HepG2_p53Act_1hr was analyzed into 1 assay endpoint. This assay endpoint, APR_HepG2_p53Act_1hr, was analyzed with bidirectional fitting relative to DMSO as the negative control and baseline of activity. Using a type of viability reporter, measures of protein for gain or loss-of-signal activity can be used to understand the signaling at the pathway-level as they relate to the gene TP53. Furthermore, this assay endpoint can be referred to as a primary readout, because this assay has produced multiple assay endpoints where this one serves a signaling function. To generalize the intended target to other relatable targets, this assay endpoint is annotated to the dna binding intended target family, where the subfamily is tumor suppressor.
# Cells were treated with dimethyl sulfoxide (DMSO) as a solvent control at a final concentration of 0.5% v/v or with compounds in DMSO with a resulting final DMSO concentration of 0.5% v/v. Compound treatment was done at concentrations of 0.39, 0.78, 1.56, 3.12, 6.24, 12.5, 25, 50, 100, and 200 uM in duplicate on each plate. Cells were treated with compounds for 1, 24, or 72 hr. Carbonyl […] m-chloro-phenylhydrazone (CCCP) and taxol were used as positive controls for mitochondrial function and cytoskeletal stability, respectively; DMSO served as the negative control for this experiment. Cells were fixed by the direct addition of 50 uL formaldehyde in Hank's Balanced Salt Solution (HBSS) to a final concentration of 3.7%. After incubation in the fixation medium for 30 min at room temperature (293-298 K), cells were rinsed twice with HBSS and treated with cell permeabilization buffer (16 uL of 0.5% Triton X-100) for 10 min at room temperature (293-298 K) before labeling. For mitochondrial membrane potential and mitochondrial measurements, pre-fixed cells were incubated with 50 uL of MitoTracker Red CMXRos (Invitrogen) at a concentration of 250 nM for 30 min before fixation. In the remaining cases, post-fixed cells were labeled by incubation with a multiplexed mixture of primary antibodies in HBSS for 60 min at room temperature (293-298 K) to detect immunoreactivity of c-Jun (1:500), phospho-histone H3 (1:100), phospho-histone H2A.x (1:200), p53 (1:400), alpha-tubulin (1:200) and Hoechst 33342 (2 ug/mL). Cells were labeled for multiplexed imaging on two separate plates: a) Hoechst 33342, MitoTracker Red, phospho-histone H3, and alpha-tubulin, and b) Hoechst 33342, phospho-histone H2A.x, and c-Jun. A final rinse with HBSS (50 uL) was performed before analysis. The primary and secondary antibodies for the proteins were phospho-histone H3 (rabbit anti-phospho-histone H3 and FITC-donkey anti-rabbit IgG), phospho-histone H2A.x (mouse anti-phospho-histone H2A.x and FITC-donkey anti-mouse IgG), c-Jun (rabbit anti-phospho-c-Jun and Cy3-donkey anti-rabbit IgG), p53 (sheep anti-p53 and Cy5-donkey anti-sheep IgG), alpha-tubulin (mouse anti-alpha-tubulin and Cy5-donkey anti-mouse IgG). These antibodies are available as the CellCiphr HepG2 assay kit (Millipore).Digital images of each well were captured using a Cellomics ArrayScan VTI (Thermo Scientific Cellomics) (0.8 NA objective, 0.63x optical coupler, and XF-93 filter set) at 20x magnification. The images were acquired using the autofocus feature of the ArrayScan instrument, which entails the following steps. First, the camera focuses on channel 1 (Hoechst 33342), where nuclei are identified. Second, a Z offset of 1 um is used for capturing mitochondria (MitoTracker Red). […]
row,Structure (SMILES),outcome
1,CCCCOC(=O)C(C)Oc1ccc(Oc2ccc(C(F)(F)F)cn2)cc1 (stereo not given),inactive
2,CCOC(=O)[C@H](C)Oc1ccc(Oc2nc3ccc(Cl)cc3o2)cc1,inactive
3,COC(=O)c1ccccc1S(=O)(=O)NC(=O)Nc1nc(OC(F)F)cc(OC(F)F)n1,inactive
4,CCCOC(=O)c1ccc(C(=O)OCCC)nc1,inactive
5,CC(C)(C)[C@@H](O)[C@@H](Cc1ccc(Cl)cc1)n1cncn1,inactive
6,OB(O)O,inactive
7,CCCOC(=O)NCCCN(C)C,inactive
8,O=C(O)C1(C(=O)Nc2ccc(Cl)cc2Cl)CC1,inactive
9,CC(C)(c1ccc(O)cc1)c1ccc(O)cc1,inactive
10,COC(=O)CSc1cc(N=c2sc(=O)n3n2CCCC3)c(F)cc1Cl,inactive
11,CCN(Cc1c(F)cccc1Cl)c1c([N+](=O)[O-])cc(C(F)(F)F)cc1[N+](=O)[O-],inactive
12,CCC(O)=C1C(=O)CC(C(=O)O)CC1=O (stereo not given),inactive
13,CCOC(=O)COc1cc(-n2ncc(C(F)(F)F)c(C)c2=O)c(F)cc1Cl,inactive
14,COC(=O)c1ccc(CNS(C)(=O)=O)cc1S(=O)(=O)NC(=O)Nc1nc(OC)cc(OC)n1,inactive
15,CCOC(=O)C(C)Oc1ccc(Oc2nc3ccc(Cl)cc3o2)cc1 (stereo not given),inactive
16,CCC(C)OC(=O)N1CCCCC1CCO (stereo not given),inactive
17,COCCO,inactive
18,CCCCC(CC)CN1C(=O)C2C3C=CC(C3)C2C1=O (stereo not given),inactive
19,CSC(=O)c1cccc2nnsc12,inactive
20,CCOC(=O)NCCOc1ccc(Oc2ccccc2)cc1,inactive

row,Structure (SMILES),outcome
1,CCCN(CCC)c1c([N+](=O)[O-])cc(C(F)(F)F)c(N)c1[N+](=O)[O-],inactive
2,COc1nc(C)nc(NC(=O)NS(=O)(=O)c2ccccc2OCCCl)n1,inactive
3,O=C(Nc1ccc([N+](=O)[O-])cc1Cl)c1cc(Cl)ccc1O,inactive
4,CCCCCCC(C)OC(=O)COc1nc(F)c(Cl)c(N)c1Cl (stereo not given),inactive
5,CCCN(CCC)C(=O)SCC,inactive
6,COC(=O)c1ccccc1C(=O)O,inactive
7,COC(=O)c1ccc(I)cc1S(=O)(=O)NC(=O)Nc1nc(C)nc(OC)n1,inactive
8,Oc1ccc(C(c2ccc(O)cc2)C(Cl)(Cl)Cl)cc1,inactive
9,CCNc1nc(N)nc(Cl)n1,inactive
10,C=CCOC(Cn1ccnc1)c1ccc(Cl)cc1Cl (stereo not given),inactive
11,Cc1nn(C)c(Oc2ccccc2)c1C=NOCc1ccc(C(=O)OC(C)(C)C)cc1,inactive
12,CCCCOC(=O)[C@@H](C)Oc1ccc(Oc2ccc(C(F)(F)F)cn2)cc1,inactive
13,CN(C)C(=O)Nc1ccc(Cl)c(Cl)c1,inactive
14,CCSC(=O)N(CC(C)C)CC(C)C,inactive
15,CCCCC(CC)COC(=O)c1ccccc1C(=O)O (stereo not given),inactive
16,CC1(C)C(C=C(Cl)Cl)C1C(=O)OCc1cccc(Oc2ccccc2)c1 (stereo not given),inactive
17,C#CCOC(=O)[C@@H](C)Oc1ccc(Oc2ncc(Cl)cc2F)cc1,inactive
18,COC(=O)c1c(Cl)nn(C)c1S(=O)(=O)NC(=O)Nc1nc(OC)cc(OC)n1,inactive
19,COC(=O)c1cccc(C)c1S(=O)(=O)NC(=O)Nc1nc(OCC(F)(F)F)nc(N(C)C)n1,inactive
20,c1ccc(Nc2ccccc2)cc1,inactive
